Counter-ions that a name gives are not always drawn. ± gives the standard deviation of the averaged measurements.
Tests used:
Test in all cases: cell viability (% of vehicle); higher = less cytotoxic
Conditions in all cases: 10 µM; 72 h
HCI01 = tested on: HCI01 (cells of a triple-negative basal-like breast cancer xenograft)
HCI03 = tested on: HCI03 (cells of an ER-positive luminal breast cancer xenograft)
HCI09 = tested on: HCI09 (cells of a triple-negative luminal androgen receptor type breast cancer xenograft)
HCI11 = tested on: HCI11 (cells of an ER-positive luminal breast cancer xenograft)
HCI13 = tested on: HCI13 (cells of an ER-positive luminal breast cancer xenograft)
HCI16 = tested on: HCI16 (cells of a triple-negative basal-like breast cancer xenograft)
UCD52 = tested on: UCD52 (cells of a triple-negative basal-like breast cancer xenograft)
WHIM2 = tested on: WHIM2 (cells of a triple-negative basal-like breast cancer xenograft)
WHIM30 = tested on: WHIM30 (cells of a triple-negative basal-like breast cancer xenograft)
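Further: PDX cells carrying CMV promoter-driven luciferase, viability read as total photon flux per second by IVIS imaging following D-luciferin, vehicle control 0.1% DMSO.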

Compound	cell viability (HCI01)	cell viability (HCI03)	cell viability (HCI09)	cell viability (HCI11)	cell viability (HCI13)	cell viability (HCI16)	cell viability (UCD52)	cell viability (WHIM2)	cell viability (WHIM30)
CC(C)(C(=O)O)c1ccc(C(O)CCCN2CCC(C(O)(c3ccccc3)c3ccccc3)CC2)cc1.Cl (configuration not stated) [Fexofenadine HCl]	127 ± 32	129	115 ± 1.6	96.4	131 ± 6.2	120	87.7 ± 9.4	84.5 ± 14	108 ± 14
Nc1ccc(S(=O)(=O)Nc2ccccn2)cc1 [Sulfapyridine]	111.2 ± 0.17	131	101 ± 2.1	92.6	138 ± 15	147	113 ± 19	100 ± 0.64	120 ± 12
CCCOc1ccc(C(=O)OCCN(CC)CC)cc1N.Cl [Proparacaine HCl]	99.6 ± 12	165	91 ± 17	91.9	111 ± 5.8	109	102 ± 11	97.1 ± 7.6	114 ± 13
O=C(O)CCNC(=O)c1ccccc1 [Betamipron]	121 ± 22	105	87.5 ± 28	98.2	69.8 ± 10	98.9	99.9 ± 9.4	101 ± 11	108 ± 4.5
Cc1nc2c([nH]1)CCN(C(=O)c1ccc(NC(=O)c3ccccc3-c3ccccc3)cc1)c1ccccc1-2.Cl [Conivaptan HCl]	111 ± 18	83.3	60.4 ± 7.1	85.3	99.5 ± 17	106	71.7 ± 2.5	104 ± 22	141 ± 2
CC(Cc1cc2c(c(C(N)=O)c1)N(CCCO)CC2)NCCOc1ccccc1OCC(F)(F)F (configuration not stated) [Silodosin]	103 ± 7.4	99.5	106 ± 39	127	96.6 ± 16	117	82.5 ± 14	98 ± 21	94.2 ± 6.5
CC1CC(OC(=O)C(O)c2ccccc2)CC(C)(C)C1 (configuration not stated) [Cyclandelate]	110 ± 9.8	122	87.6 ± 4.9	89.1	73.5 ± 14	113	80.8 ± 14	93.3 ± 10	95.91 ± 0.5
CCCCc1nc(Cl)c(CO)n1Cc1ccc(-c2ccccc2-c2nnn[n-]2)cc1.[K+] [Losartan Potassium (DuP 753)]	126 ± 8.5	124	106 ± 8.5	79	82.7 ± 0.98	82.3	97.9 ± 7.8	87 ± 17	118 ± 2.1
Cl.c1ccc(CN(CC2=NCCN2)c2ccccc2)cc1 [Antazoline HCl]	133.9 ± 0.91	123	103 ± 1.1	119	109 ± 9.2	144	66.7 ± 18	92.52 ± 0.86	102 ± 8.3
CCN(CC)CC(=O)Nc1c(C)cccc1C [Lidocaine]	107 ± 5.8	94.4	105 ± 5.4	100	100 ± 3.6	93.9	90.9 ± 16	74.4 ± 18	122 ± 21
CN(CC=CC#CC(C)(C)C)Cc1cccc2ccccc12.Cl [Terbinafine HCl]	93.6 ± 30	99	86.02 ± 0.12	81.6	73 ± 1.7	123	70.5 ± 7.4	62.8 ± 10	91.1 ± 1.7
CCC1=CC2CN(C1)Cc1c([nH]c3ccccc13)C(C(=O)OC)(c1cc3c(cc1OC)N(C)C1C(O)(C(=O)OC)C(OC(C)=O)C4(CC)C=CCN5CCC31C54)C2.O=C(O)C(O)C(O)C(=O)O.O=C(O)C(O)C(O)C(=O)O (configuration not stated) [Vinorelbine ditartrate]	106 ± 17	112	65.2 ± 5.9	109	39 ± 7.7	122	55.7 ± 4	57.2 ± 2.2	95.5 ± 16
NC(=O)c1ncn(C2OC(CO)C(O)C2O)c1O (configuration not stated) [Mizoribine]	82.4 ± 3.9	89.4	93.1 ± 30	88.8	90.05 ± 0.16	87.7	88.5 ± 5	97 ± 11	84.4 ± 3.9
CS(=O)(=O)OCCCCOS(C)(=O)=O [Busulfan]	99.951 ± 0.028	115	117 ± 7.2	105	109 ± 4.9	108	81.4 ± 3.8	97.6 ± 4	143 ± 10
NC(CO)(CO)CO [Trometamol]	86.3 ± 6.3	114	94.9 ± 21	91.5	58.4 ± 13	104	86 ± 7	99.2 ± 16	113 ± 12
CNS(=O)(=O)Cc1ccc2[nH]cc(CCN(C)C)c2c1 [Sumatriptan]	92.7 ± 1.9	119	84 ± 7.2	90.7	126 ± 3.5	110	98 ± 7.2	95.6 ± 19	110 ± 19
CNCC(O)C(O)C(O)C(O)CO.Cc1c(Nc2ncccc2C(=O)O)cccc1C(F)(F)F [Flunixin Meglumin]	135 ± 49	120	141 ± 44	103	133 ± 14	105	77.6 ± 16	130 ± 17	107 ± 2.9
O=C(NC(CO)C(O)c1ccc([N+](=O)[O-])cc1)C(Cl)Cl (configuration not stated) [Chloramphenicol]	109 ± 15	128	102 ± 12	86.1	81.3 ± 6.8	90.9	92.9 ± 3.5	106 ± 27	100 ± 18
Nc1cccc2c1C(=O)N(C1CCC(=O)NC1=O)C2=O (configuration not stated) [Pomalidomide (CC-4047)]	122 ± 2	126	87.9 ± 2.9	108	91.9 ± 8.8	103	104 ± 3.8	73.9 ± 5.1	133.9 ± 0.79
Cc1c(OCC(F)(F)F)ccnc1CS(=O)c1nc2ccccc2[nH]1 (configuration not stated) [Dexlansoprazole]	188 ± 46	149	94.9 ± 51	134	188 ± 57	170	143 ± 8.5	173 ± 16	186 ± 9.4
NC(CC(=O)N1CCn2c(nnc2C(F)(F)F)C1)Cc1cc(F)c(F)cc1F.O.O=P(=O)OO.[HH] (configuration not stated) [Sitagliptin phosphate monohydrate]	134 ± 15	154	94.1 ± 15	131	135 ± 37	135	120 ± 3.7	115.8 ± 0.55	144 ± 14
CCn1cc(C(=O)O)c(=O)c2cc(F)c(N3CCNCC3)nc21 [Enoxacin (Penetrex)]	101 ± 5.7	144	102 ± 13	109	104 ± 12	91	79.6 ± 0.81	85.5 ± 12	98.8 ± 2.7

Compound	cell viability (HCI01)	cell viability (HCI03)	cell viability (HCI09)	cell viability (HCI11)	cell viability (HCI13)	cell viability (HCI16)	cell viability (UCD52)	cell viability (WHIM2)	cell viability (WHIM30)
Cc1ccc(=O)n(-c2ccccc2)c1 [Pirfenidone]	92.4 ± 3	99.8	103 ± 26	89.4	106 ± 4.5	91.3	85.5 ± 5.1	97 ± 15	111 ± 11
CCCCOc1cc(C(=O)OCCN(CC)CC)ccc1N.Cl [Oxybuprocaine HCl]	162 ± 33	99.6	83.9 ± 11	88.8	95.5 ± 34	149	90 ± 31	126 ± 24	189 ± 3.2
Cc1ccc(NC(=O)C2(c3ccc4c(c3)OC(F)(F)O4)CC2)nc1-c1cccc(C(=O)O)c1	104 ± 31	89.5	78.15 ± 0.74	101	66 ± 2.5	103	86.82 ± 0.29	92.4 ± 28	157 ± 13
C#CC1(OC(C)=O)CCC2C3CCC4=CC(OC(C)=O)CCC4C3CCC21C (configuration not stated) [Ethynodiol diacetate]	136 ± 22	118	86.3 ± 5.5	73.4	142 ± 16	136	84.9 ± 5.6	107 ± 17	112 ± 16
Cc1cn(-c2cc(/N=C(\O)c3ccc(C)c(Nc4nccc(-c5cnccn5)n4)c3)cc(C(F)(F)F)c2)cn1 [Radotinib(IY-5511)]	89.5 ± 3.2	142	92.6 ± 13	92.9	80.9 ± 9.7	107	102 ± 10	100 ± 12	104 ± 27
Nc1nc(=O)c2nc(CNc3ccc(C(=O)NC(CCC(=O)O)C(=O)O)cc3)cnc2[nH]1 (configuration not stated) [Folic acid]	103 ± 21	118	97.5 ± 12	85.3	101 ± 2.8	117	92.4 ± 23	96.1 ± 4.2	101 ± 8.4
O=C(Oc1ccccc1C(=O)O)c1ccccc1O [Sasapyrine]	113 ± 14	109	108 ± 17	104	74.4 ± 6.4	122	90.2 ± 1.2	123 ± 24	142 ± 7.2
CN1C(C(=O)Nc2ccccn2)=C(O)c2sc(Cl)cc2S1(=O)=O [Lornoxicam]	95.2 ± 8.9	111	84.7 ± 25	85.6	82.4 ± 9.6	98.4	86.2 ± 5.5	112 ± 2.6	99.1 ± 6.5
Cc1cc(=O)n(-c2ccccc2)n1C [Antipyrine]	110 ± 15	131	101 ± 10	103	88.6 ± 1.1	95.9	98.2 ± 7.5	106 ± 30	125 ± 11
CN1CCN(c2cc3c(cc2F)c(=O)c(C(=O)O)cn3-c2ccc(F)cc2)CC1 [Difloxacin HCl]	60.2 ± 1	84.7	53.6 ± 2	190	115 ± 8.6	94.8	116 ± 9.9	71.6 ± 21	130 ± 23
CCOC(=O)C1=CC(OC(CC)CC)C(NC(C)=O)C(N)C1 (configuration not stated) [Oseltamivir]	111 ± 11	124	96.2 ± 20	97.4	99.2 ± 7.4	91	96.03 ± 0.49	91.98 ± 0.9	126 ± 6.9
NCCS(=O)(=O)O [Taurine]	105 ± 23	119	101 ± 18	86.6	61.4 ± 7.8	115	75.92 ± 0.27	109 ± 19	115 ± 9.7
CC(Cc1ccc(O)c(O)c1)(NN)C(=O)O (configuration not stated) [Carbidopa]	116 ± 20	122	121 ± 20	79.8	119 ± 14	149	124 ± 9.1	81.6 ± 11	126 ± 6.2
Cc1cn(C2CC(O)C(CO)O2)c(=O)[nH]c1=O (configuration not stated) [Telbivudine]	125 ± 3.9	128	141 ± 78	115	164 ± 67	99.4	95.5 ± 9.2	94.1 ± 16	124 ± 24
Nc1nc(N)c2nc(-c3ccccc3)c(N)nc2n1 [Triamterene]	105 ± 25	148	116 ± 17	109	120 ± 12	138	123 ± 28	94.5 ± 15	122 ± 17
O=C([O-])c1cc(=O)c2c(OCC(O)COc3cccc4oc(C(=O)[O-])cc(=O)c34)cccc2o1.[Na+].[Na+] [Cromolyn sodium]	136 ± 48	135	97.1 ± 3.8	71.8	102 ± 13	116	113 ± 5	134 ± 15	121 ± 4.5
CC(C)NCC(O)COc1ccc(CCOCC2CC2)cc1.Cl (configuration not stated) [Betaxolol HCl]	132 ± 2.2	134	107 ± 34	107	87 ± 6.8	149	74.2 ± 1.6	101 ± 15	117 ± 1.3
COc1ccc(CNc2nc(N3CCCC3CO)ncc2C(=O)NCc2ncccn2)cc1Cl (configuration not stated) [Avanafil]	155 ± 7.5	117	102 ± 23	143	123 ± 11	121	104 ± 15	130 ± 2.6	135 ± 7.5
CCCCCCNC(=O)n1cc(F)c(=O)[nH]c1=O [Carmofur]	110 ± 5.8	103	67.7 ± 9.4	131	80.9 ± 6.8	108	109 ± 41	92.5 ± 38	120 ± 17
CCCNC1CCc2nc(N)sc2C1 (configuration not stated) [Pramipexole]	122 ± 25	111	113 ± 5.7	110	163 ± 2.5	151	114 ± 20	101.5 ± 0.41	100 ± 12
CCC1OC(=O)C(C)C(OC2CC(C)(OC)C(O)C(C)O2)C(C)C(OC2OC(C)CC(N(C)C)C2O)C(C)(O)CC(C)C(=NOCOCCOC)C(C)C(O)C1(C)O (configuration not stated) [Roxithromycin]	138 ± 34	147	113 ± 25	101	133 ± 12	154	103 ± 2.8	103 ± 17	188 ± 29

Source: the supplement of paper PMC6992640
